The source of these data is PubChem BioAssay (Tox21).

Unmarked numbers belong to inactive results. Results filed as inconclusive are left out. Activity calls are given as the source filed them. Unless noted, the call rests on the fitted dose curve; in most records, active means well fitted curve in the direction sought with a large enough effect in the repeat runs; inconclusive means weak or mixed curves; inactive means no such curve, though single readings can be large; an effect the other way counts as inactive or inconclusive.

Assay [1] deals with Thyrotropin receptor (Homo sapiens) (UniProt P16473). In words: qHTS assay to identify small molecule agonists of the thyroid stimulating hormone receptor (TSHR) signaling pathway (AID 1224843; calls by dose curve; further: nearly all actives have a fitted effect of over 45% in size; further: potency means the concentration at half of the fitted maximal effect). In short, it runs like this: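 Using 15 concentrations per compound in triplicate, cAMP production was monitored in TSHR-HEK293 cells after 30 min compound incubation at RT; HTRF reagents followed, with fluorescence intensity recorded after 1 h.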
Sequence of Thyrotropin receptor (Homo sapiens) (P16473 whole entry, looked up): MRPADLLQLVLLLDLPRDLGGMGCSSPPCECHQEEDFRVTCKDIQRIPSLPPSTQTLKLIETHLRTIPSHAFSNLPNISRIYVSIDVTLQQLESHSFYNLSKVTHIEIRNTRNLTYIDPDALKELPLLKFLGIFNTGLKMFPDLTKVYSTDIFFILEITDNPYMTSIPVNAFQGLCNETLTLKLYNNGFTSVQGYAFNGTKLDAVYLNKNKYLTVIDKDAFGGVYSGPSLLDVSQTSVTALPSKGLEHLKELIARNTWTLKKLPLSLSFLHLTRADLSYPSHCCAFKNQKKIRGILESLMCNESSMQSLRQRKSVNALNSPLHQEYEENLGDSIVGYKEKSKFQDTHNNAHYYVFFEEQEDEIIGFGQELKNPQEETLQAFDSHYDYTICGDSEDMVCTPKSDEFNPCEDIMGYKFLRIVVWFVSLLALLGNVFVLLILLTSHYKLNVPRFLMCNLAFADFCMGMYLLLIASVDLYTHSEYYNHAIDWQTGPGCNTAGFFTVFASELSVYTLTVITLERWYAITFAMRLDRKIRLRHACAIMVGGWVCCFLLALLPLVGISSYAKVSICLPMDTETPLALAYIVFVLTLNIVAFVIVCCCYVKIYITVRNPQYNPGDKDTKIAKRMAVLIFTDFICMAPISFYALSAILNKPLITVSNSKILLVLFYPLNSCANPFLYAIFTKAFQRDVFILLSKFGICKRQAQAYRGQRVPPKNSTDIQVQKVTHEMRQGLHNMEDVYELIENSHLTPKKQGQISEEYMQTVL
A general note: In qHTS, concentration-response curves come from the screen itself.

Assay [2] can be described thus: qHTS assay to identify small molecule agonists of the hypoxia (HIF-1) signaling pathway - cell viability counter screen (AID 1224844; calls by dose curve; further: nearly all actives have a fitted effect of over 50% in size). In short, it runs like this:
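Viability counter screen: HRE-bla ME-180 cells plated 5 hrs before compound addition, treated 17 hrs at 37C and 5% CO2, then CellTiter-Glo added after the FRET reporter read; luminescence after 30 min.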

Assay [3] in a line: qHTS assay to identify small molecule agonists of H2AX (AID 1224845; active means well fitted activation curve with a large enough effect in the signal ratio in the repeat runs, not every such curve was filed as active; the % refers to the signal ratio). In short, it runs like this: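 Wild-type CHO-K1 cells plated overnight, then exposed 3 hr at 37C to compounds at 15 concentrations (0.76% DMSO). Lysed, then HTRF anti-pH2AX(S139)-cryptate/anti-H2AX-d2 detection after 24 hr at room temperature; emissions 665 and 620 nm.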
Assay [4] is described as follows: qHTS assay to identify small molecule agonists of the hypoxia (HIF-1) signaling pathway (AID 1224846; active means well fitted activation curve with a large enough effect in the signal ratio in the repeat runs, not every such curve was filed as active; the % refers to the signal ratio). In short, it runs like this: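 Agonist mode reporter screen. ME-180 cells stably expressing bla under HRE control received test compounds in DMSO for 17 hrs (37C, 5% CO2), and beta-lactamase activity was then detected with the CCF4-AM FRET substrate.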
A short description of assay [5]: qHTS assay to identify small molecule agonists of H2AX - cell viability counter screen (AID 1224847; calls by dose curve; further: top concentration of the series differs between compounds; nearly all actives have a fitted effect of over 30% in size). In short, it runs like this:
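Quantitative HTS viability measurement: CHO-K1 wild-type cells in serum (10% FBS) medium, short 3 hr drug exposure at 37C with 0.76% DMSO, CellTiter-Glo luminescent detection.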

The nature of assay [6]: qHTS RealTime-Glo MT Cell Viability Assay in HepG2 cells - 24 hour (AID 1224867). Further: nearly all actives have a fitted effect of over 50% in size. In short, it runs like this:
(§1)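 qHTS, HepG2, 600 cells/well, RealTime-Glo (NanoLuc + prosubstrate) added with cells; 5 h preincubation; DMSO compound addition; 37 C; luminescence at 0/8/16/24/32/40 h.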

Assay [7] can be described thus: A CellTox Green Cytotoxicity Assay to monitor cytotoxicity in HEK293 cells - 0 hour (AID 1224869). Further: nearly all actives have a fitted effect of over 50% in size. The procedure, abridged: (§2)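 Dead-cell fluorescence measured kinetically: asymmetric cyanine dye, HEK293, 600 cells/well, 5 h settle, 23 nL cpd/DMSO, 37 C, reads 0–40 h every 8 h.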
A short description of assay [8]: qHTS RealTime-Glo MT Cell Viability Assay in HepG2 cells - 40 hour (AID 1224870). Further: nearly all actives have a fitted effect of over 50% in size. The procedure, abridged:
(§3)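 HepG2 cells mixed with RealTime-Glo MT reagents (NanoLuc plus cell-permeant prosubstrate) were seeded at 600 cells/well, incubated 5 h at 37 C/5% CO2, then pinned with compounds in DMSO; nonlytic luminescence tracked viability during 40 h treatment.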

Assay [9] can be described thus: A CellTox Green Cytotoxicity Assay to monitor cytotoxicity in HEK293 cells - 40 hour (AID 1224871). Further: nearly all actives have a fitted effect of over 45% in size. In short, it runs like this:
as §2

A short description of assay [10]: qHTS RealTime-Glo MT Cell Viability Assay in HepG2 cells - 8 hour (AID 1224873). Further: nearly all actives have a fitted effect of over 55% in size. In short, it runs like this:
as §3

A short description of assay [11]: A CellTox Green Cytotoxicity Assay to monitor cytotoxicity in HEK293 cells - 24 hour (AID 1224875). Further: nearly all actives have a fitted effect of over 45% in size. In short, it runs like this: as §2
Assay [12] in a line: A CellTox Green Cytotoxicity Assay to monitor cytotoxicity in HepG2 cells - 16 hour (AID 1224876). Further: nearly all actives have a fitted effect of over 45% in size. In short, it runs like this: (§4)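 First, HepG2 cells (600/well) mixed with reagent were plated; second, after 5 h at 37 C they received compounds via pintool; third, fluorescence was measured at 0 h through 40 h at 8 h intervals.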
Assay [13] can be described thus: qHTS RealTime-Glo MT Cell Viability Assay in HepG2 cells - 32 hour (AID 1224877). Further: nearly all actives have a fitted effect of over 55% in size. The procedure, abridged: as §1
Assay [14] is described as follows: A CellTox Green Cytotoxicity Assay to monitor cytotoxicity in HepG2 cells - 24 hour (AID 1224878). Further: nearly all actives have a fitted effect of over 45% in size. The procedure, abridged:
as §4

The nature of assay [15]: qHTS assay to identify small molecule agonists of the estrogen related receptor (ERR) signaling pathway from Tox21 library (AID 1224849; calls by dose curve; further: nearly all actives have a fitted effect of over 15% in size). The settings on record: ERR reporter cell line, ONE-Glo luciferase, 18 h; at 92.4 µM (top of the series) unless noted. The procedure, abridged:
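Quantitative HTS in agonist format: NTP ERR cell line, compounds transferred in DMSO after 6 h plating, 18 h incubation at 37 C, ONE-Glo luminescence endpoint.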

A short description of assay [16]: qHTS RealTime-Glo MT Cell Viability Assay in HEK293 cells - 32 hour (AID 1224868). In short, it runs like this: (§5)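 Assay medium contained NanoLuc luciferase plus cell-permeant prosubstrate, added with HEK293 cells at 600 cells/well. After 5 h at 37 C/5% CO2 compounds were added; plates stayed at 37 C for 40 h with serial luminescence reads.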
Assay [17] in a line: qHTS RealTime-Glo MT Cell Viability Assay in HEK293 cells - 16 hour (AID 1224872). The procedure, abridged: as §5
Assay [18] can be described thus: qHTS RealTime-Glo MT Cell Viability Assay in HEK293 cells - 40 hour (AID 1224874). Further: nearly all actives have a fitted effect of over 50% in size. The settings on record: RealTime-Glo luminescence; max response: active compounds read low. In short, it runs like this: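 600 HEK293 cells per well, dispensed already mixed with RealTime-Glo MT reagents. Compound dosing came 5 h later. The same wells were read for luminescence at 0, 8, 16, 24, 32 and 40 h of exposure at 37 C.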

A short description of assay [19]: A CellTox Green Cytotoxicity Assay to monitor cytotoxicity in HepG2 cells - 40 hour (AID 1224879). Further: nearly all actives have a fitted effect of over 40% in size. Further: potency means the concentration at half of the fitted maximal effect. The procedure, abridged: as §4
The nature of assay [20]: qHTS assay to identify small molecule antagonists of the estrogen related receptor (ERR) signaling pathway from Tox21 library (AID 1224848). Further: nearly all actives have a fitted effect of over 50% in size. In short, it runs like this: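 Tox21 10K compounds in DMSO tested for ERR pathway antagonism in NTP's ERR cell line; 18 h, 37 C exposure; ONE-Glo luminescence.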
On the % scale 0 is the no-effect control and ±100 the full control effect.

`CN(C)C(=O)NC1(c2ccccc2)CCN(CCC[C@]2(c3ccc(Cl)c(Cl)c3)CCCN(C(=O)c3ccccc3)C2)CC1`: the activation is -9.82% [at 19 µM] in [1] and 0.323% [at 15.8 µM] in assay [4]. Further, the activity change, negative = cytotoxicity in assay [2] was -18.7% [at 15.8 µM]; in assay [5], -0.817% [at 31.6 µM]; in [6], -9.68% [at 15.8 µM]. Also, the activation (H2AX phosphorylation) in assay [3] is 5.48% [at 31.6 µM]. The cytotoxicity in [7] is -1.6% [at 15.8 µM]; in assay [14] it was 19.6% [at 15.8 µM]. The values for the activity change, negative = cytotoxic in assay [8] and in assay [13] were -4.9% [at 15.8 µM] and -9.2% [at 15.8 µM], respectively. Besides, the cytotoxicity increase in assay [9] was 31% [at 15.8 µM]; in [12] it was 15.3% [at 15.8 µM]. Besides, in assay [10], the viability change, negative = cytotoxic is -6.85% [at 15.8 µM]. The activity change in [11] was 4.75% [at 15.8 µM, active compounds read high].
Consider `CN1CCN(C2=Nc3ccccc3Oc3ccc(Cl)cc32)CC1`, for which the Potency entry in assay [1], in assay [2], in assay [3], in [6], in assay [16] and in [7] was “inactive” each time. The Potency result in assay [8], in assay [9], in assay [17], in assay [11], in [12] and in [13] was “inactive” in each case. For the same compound, in [15], the activity change, positive = activation was -21.9% [at 42.5 µM]. Also, in [10], the result was inactive. Moreover, the max response in assay [18] is -25.8%. Moreover, in assay [19], the Potency was 19 µM (active).
Turning to `CCN1CC(CCN2CCOCC2)C(c2ccccc2)(c2ccccc2)C1=O` (stereo not given), the Potency entry in [2], in [3], in [5], in assay [20], in [6] and in assay [16] was “inactive” each time. Further, the Potency entry in assay [7], in [8], in assay [9], in [17], in assay [11] and in assay [12] was “inactive” in each case. The Potency result in assay [13], in [14] and in [19] was “inactive” throughout. Further, the result in [4] and in assay [10] was inactive. Also, the activity change, positive = activation in [15] is -6.21% [at 42.5 µM]. Further, the max response in assay [18] was 20.2%.
For `CC(=O)Oc1cc(C(C)C)c(OCCN(C)C)cc1C`, the Potency result in [1], in assay [2], in [3], in [5], in assay [6] and in assay [7] was “inactive” each time. Also, the Potency result in assay [8], in assay [9], in assay [11], in assay [12], in assay [13] and in assay [14] was “inactive” each time. In addition, in [19], the Potency entry was “inactive”. In assay [10], the result was inactive.
In the case of `O=C(CC(=O)C(F)(F)F)c1ccccc1`, the Potency in [1] is 17.5 µM (active). Besides, the Potency result in assay [3], in assay [5], in [20], in [6], in assay [16] and in assay [7] was “inactive” throughout. For the same compound, the Potency entry in assay [8], in assay [9], in assay [17], in [11], in assay [12] and in [13] was “inactive” throughout. The Potency entry in assay [14] and in assay [19] was “inactive” each time. In addition, the activity change, positive = activation in [15] is -6.03%. The result in [10] was inactive. Besides, in [18], the max response is -4.62%.
Take `OCC(CBr)(CBr)CBr`: the Potency entry in [1], in assay [2], in [5], in assay [6], in assay [7] and in assay [8] was “inactive” each time. The Potency result in [9], in [17], in assay [11], in assay [12], in assay [13] and in [19] was “inactive” in each case. The call in [4] and in assay [10] was inactive.
